{"source": "PubChem BioAssay (NCATS)", "note": "Records with an inconclusive call do not appear. A call without a number means that no potency is given here. Calls of active or inactive are those of the source. Calls come from the whole dose curve; as a rule, active = well fitted inhibition curve with a large enough effect; inconclusive = small, poorly fitted or top-dose-only effect; inactive = no such curve, though single readings can be large or run the other way."}
{"tested_on": "Zika virus NS2B-NS3 protease (linked construct)", "test": "Primary screen NINDS Rhodamine qHTS for Zika virus inhibitors (AID 1347160); note: nearly all actives have a fitted effect of over 55% in size", "conditions": "purified NS2B-NS3 protease, Rhodamine110 substrate fluorescence; series mostly up to 33.1 µM", "outline": "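Percent inhibition, normalized to uninhibited and enzyme-free controls, is fitted to a 4-parameter Hill equation. Fluorescence change comes from a 15-min cleavage of 1.5 microM bis-peptide Rhodamine110 substrate by 25 nM linked NS2B-NS3 at room temperature.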"}
{"molecule": "COc1cc(C2OCC3(O)C(c4ccc(O[C@@H]5O[C@H](CO)[C@@H](O)[C@H](O)[C@H]5O)c(OC)c4)OCC23O)ccc1O", "note": "(some centres undefined)", "Potency": "inactive"}
{"molecule": "COC(=O)C1(O)C(OC(C)=O)CCC2C3(CC(c4ccoc4)OC3=O)C(C)=CCC21C(=O)OC", "note": "(centres undefined)", "Potency": "inactive"}
{"molecule": "COc1cc(/C=C/C(=O)OC[C@H]2O[C@@H](OC3OC=C(C(=O)O)C4C(O)CC(C)(O)C34)[C@H](O)[C@@H](O)[C@@H]2O)cc(OC)c1O", "note": "(some centres undefined)", "Potency": "inactive"}
{"molecule": "C[C@]12CCC[C@](C)(C(=O)O)C1CCC13CC(CO)C(CCC12)C3", "note": "(some centres undefined)", "Potency": "inactive"}
{"molecule": "CC(=O)N[C@H]1[C@H](O[C@H]2CC[C@]3(C)C4CC=C5[C@@H]6CC(C)(C)CC[C@]6(C(=O)O)[C@H](O)C[C@@]5(C)[C@]4(C)CC[C@H]3C2(C)C)O[C@H](CO)[C@@H](O)[C@@H]1O", "note": "(some centres undefined)", "Potency": "inactive"}
{"molecule": "COC(=O)C1C(O)CCC2CN3CCc4c([nH]c5ccccc45)C3CC21", "note": "(centres undefined)", "Potency": "inactive"}
{"molecule": "C=C1CCc2occ(C)c2[C@H]2[C@H]1[C@@]13O[C@@]1(C[C@@H](C)[C@H]3OC(C)=O)[C@H]1O[C@@]21C", "Potency": "inactive"}
{"molecule": "CC(=O)[C@@H]1C[C@H](C(C)(C)O[C@@H]2O[C@H](CO)[C@@H](O)[C@H](O)[C@H]2O)CC[C@@]2(CO)OC(=O)C[C@@H]12", "Potency": "inactive"}
{"molecule": "CC1=CC2=C(C)C(=O)[C@](C)(O)[C@H](O)C2=CO1", "Potency": "inactive"}
{"molecule": "CC1CC(O)/C=C/C(O)/C=C\\C(=O)O1", "note": "(centres undefined)", "Potency": "inactive"}
{"molecule": "Oc1ccccc1-c1cc(-c2ccccc2F)[nH]n1", "Potency": "inactive"}
{"molecule": "CN(C)CC(c1ccc(O)cc1)C1(O)CCCCC1", "note": "(centres undefined)", "Potency": "inactive"}
{"molecule": "C=C1[C@@H]2CC[C@@]3(C)[C@H](c4ccoc4)OC(=O)C[C@]13O[C@H]1CC(=O)C(C)(C)[C@H](C(O)C(=O)OC)[C@]12C", "note": "(some centres undefined)", "Potency": "inactive"}
{"molecule": "CCN=C1N[C@@H]2[C@@H](O)[C@H](O)[C@@H](CO)O[C@@H]2S1", "Potency": "inactive"}
{"molecule": "CC(CC12CCCN1C(=O)C1CCCN1C2=O)OC(N)=O", "note": "(centres undefined)", "Potency": "inactive"}
{"molecule": "CC1(C)C=Cc2c(ccc3c2N=C2C(C)(C)[C@@H]4C[C@]56CCCN5C(=O)[C@@]4(C[C@]23O)NC6=O)O1", "Potency": "inactive"}
{"molecule": "C=C1C(OC(C)=O)C(=O)C2C(C)(C)C(O)CCC2(C)C1CC(OC(C)=O)/C(C)=C/COC(C)=O", "note": "(centres undefined)", "Potency": "inactive"}
{"molecule": "Fc1ccc(-c2c3cccc(C(F)(F)F)c3nn2Cc2ccc(F)cc2Cl)cc1", "Potency": "inactive"}
{"molecule": "COc1cc(CC2COC(c3ccc(OC4OC(CO)C(O)C(O)C4O)c(OC)c3)C2CO)ccc1O", "note": "(centres undefined)", "Potency": "inactive"}
{"molecule": "FC(F)(F)Oc1ccc(-c2ccc3nnc(C(F)(F)F)n3c2)cc1", "Potency": "inactive"}
{"molecule": "OC[C@H]1O[C@@H](OCc2ccccc2)[C@H](O[C@@H]2OC[C@@H](O)[C@H](O)[C@H]2O)[C@@H](O)[C@@H]1O", "Potency": "inactive"}
{"molecule": "N#CN1CCC[C@@H](n2nc(-c3ccc(Oc4ccc(F)cc4F)cc3)c(C(N)=O)c2N)C1", "Potency": "inactive"}
{"molecule": "CC(=O)C1CCC(=O)N1Cc1ccccc1", "note": "(centres undefined)", "Potency": "inactive"}
{"molecule": "COC(=O)[C@]1(C)CCC[C@@]2(C)[C@@H]3CC[C@@H]4C[C@@]3(CC[C@@H]21)C[C@H]4C(=O)O", "Potency": "inactive"}
{"molecule": "NCCCCN(Cc1nc2ccccc2[nH]1)[C@H]1CCCc2cccnc21", "Potency": "inactive"}
{"molecule": "CC1CCC23COC(=O)C2=CC(O)CC3C1(C)CCc1ccoc1", "note": "(centres undefined)", "Potency": "inactive"}
{"molecule": "C[C@]1(OC(=O)/C=C/c2ccc(O)cc2)C[C@@H](O)[C@]2(O)C=CO[C@@H](O[C@@H]3O[C@H](CO)[C@@H](O)[C@H](O)[C@H]3O)C12", "note": "(some centres undefined)", "Potency": "inactive"}
{"molecule": "CN(C)c1ccc(C2O[C@@H](c3ccccc3)C[C@H](c3ccccc3)O2)cc1", "note": "(some centres undefined)", "Potency": "inactive"}
{"molecule": "CC1CCC2(NC1)OC1C(O)C3C4CCC5CC(O[C@@H]6O[C@H](CO)[C@@H](O)[C@H](O)[C@H]6O[C@@H]6O[C@@H](C)[C@H](O)[C@@H](O)[C@H]6O)CCC5(C)C4CCC3(C)C1C2C", "note": "(some centres undefined)", "Potency": "inactive"}
{"molecule": "COc1ccc(C(=O)NCc2cc(C(C)C)no2)cc1OC1CCN(C)CC1", "Potency": "inactive"}
{"molecule": "CC(=O)OC1(C)CC(O)C2(O)C=COC(OC3OC(CO)C(O)C(O)C3O)C12", "note": "(centres undefined)", "Potency": "inactive"}
{"molecule": "CC(=O)OC12CC(C)C(O)C1/C=C(/COC1OC(CO)C(O)C(O)C1O)CCC1C(/C=C(\\C)C2=O)C1(C)C", "note": "(centres undefined)", "Potency": "inactive"}
{"molecule": "O=C(O)c1ccc(NC(=O)[C@H](CC2CCCC2)n2cnc(C(F)(F)F)c2)nc1", "Potency": "inactive"}
{"molecule": "Oc1ccc(CC2NCCc3cc(O)c(O)cc32)cc1", "note": "(centres undefined)", "Potency": "inactive"}
{"molecule": "O=C(O[C@@H]1O[C@H](CO)[C@@H](O)[C@H](O)[C@H]1O)c1ccccc1", "Potency": "inactive"}
{"molecule": "CC(C)C1(O)C=C2C(=O)CC3C(C)(C(=O)O)CCCC3(C)C2CC1", "note": "(centres undefined)", "Potency": "inactive"}
{"molecule": "Cc1cn(C[C@H](N)C(=O)O)c(=O)n(Cc2ccsc2C(=O)O)c1=O", "Potency": "inactive"}
{"molecule": "C=C(CCO)C(=O)OCC1OCC(OC(=O)C(=C)CCO[C@@H]2O[C@H](COC(=O)C(=C)CCO[C@@H]3O[C@H](CO)[C@@H](O)[C@H](O)[C@H]3O)[C@@H](O)[C@H](O)[C@H]2O)C(O)C1O", "note": "(some centres undefined)", "Potency": "inactive"}
{"molecule": "Cc1nc(-c2cccnc2)sc1C(=O)Nc1ccccc1-c1cn2c(CN3CCOCC3)csc2n1", "Potency": "inactive"}
